Test systems include DU-145 prostate; K-562 leukemia; MALME-3M melanoma; MDA-MB-231 breast; RXF 393 renal; SF-268 CNS; SF-295 CNS; SF-539 CNS; UACC-257 melanoma; M14 melanoma.
Holding throughout (assay): NCI-60 one-dose screen, 48 h (100 = growth as untreated, 0 = no growth, -100 = all killed)
What all share (conditions): 10 µM unless noted

Molecules are shown by their SMILES. About 83,000 compounds went through this panel and 20% of them were active in at least one assay; those are over-represented in the sample as a whole.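 Method: cells in 96-well plates; compound added at one concentration; 48 h incubation; percent growth measured; values under 10 scored active.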 Values without a mark were called inactive. Active and inactive are the calls of the source.

On to `CCC(=C(c1ccc(OCCN2CCCC2)cc1)c1ccc(OCCN2CCCC2)cc1)c1ccc(Cl)cc1`, for which the growth in the experiment on DU-145 prostate was 26.4%; in the experiment on K-562 leukemia it was -21.2% (active); in the experiment with MALME-3M melanoma, -82.1% (active); with MDA-MB-231 breast, -70.9% (active); in the experiment on RXF 393 renal it was 13.7%; with SF-268 CNS, 49.8%. For the same molecule, the growth in the experiment with SF-295 CNS is -61.9% (active); with SF-539 CNS, -88.4% (active); in the experiment with UACC-257 melanoma, -58% (active); in the experiment with M14 melanoma, -75% (active).
Consider `CCn1c(SCC(=O)c2ccc(Br)cc2)nnc1-c1ccncc1`, for which the growth with DU-145 prostate is 103%; with K-562 leukemia, 91.5%; with MALME-3M melanoma it was 105%; in the experiment with MDA-MB-231 breast, 106%; in the experiment with RXF 393 renal it was 113%; with SF-268 CNS it was 96.5%. Moreover, the growth with SF-295 CNS was 101%; in the experiment on SF-539 CNS it was 99.3%; with UACC-257 melanoma it was 107%; in the experiment on M14 melanoma, 108%.
Consider `Cc1ccc(Cc2cnc(NC(=O)c3cc(Br)cs3)s2)cc1`, for which the growth with DU-145 prostate is 84.9%; in the experiment on K-562 leukemia, 15%; in the experiment on MALME-3M melanoma, 56.5%; in the experiment on MDA-MB-231 breast it was 70.9%; with RXF 393 renal, 71.4%; in the experiment on SF-268 CNS, 71.7%. Also, the growth was 43.8% in the experiment on SF-295 CNS, 66.4% with SF-539 CNS, 79.5% with UACC-257 melanoma and 30.4% in the experiment with M14 melanoma.
Take `COC(=O)[C@]1(C)CCC[C@]2(C)[C@H]3C[C@H]4C(C(C)C)=C[C@]3(CC[C@H]21)[C@H]1[C@@H]4[C@@H](OCCC#N)CC[C@@H]1OCCC#N`: the growth in the experiment with DU-145 prostate is 57%; in the experiment on K-562 leukemia, 26.8%; in the experiment with MALME-3M melanoma, 61.9%; with MDA-MB-231 breast it was 47.3%; with RXF 393 renal, -10.5% (active); in the experiment with SF-268 CNS it was 47.9%. The growth with SF-295 CNS is 30%; in the experiment on SF-539 CNS, 59.7%; in the experiment with UACC-257 melanoma, 37.8%; in the experiment with M14 melanoma, 40.7%.
On to `Cc1nnc(-n2c(O)cc(=O)n(-c3ccccc3)c2=S)nc1/C=C/c1ccc(N(C)C)cc1`, for which the growth is 73.7% in the experiment with DU-145 prostate; 30.1% with K-562 leukemia; 63.3% in the experiment with MALME-3M melanoma; 45.6% in the experiment with MDA-MB-231 breast; 83.3% in the experiment on RXF 393 renal; 78.4% in the experiment on SF-268 CNS. The growth with SF-295 CNS was 62%; with SF-539 CNS it was 66%; in the experiment on UACC-257 melanoma, 35.3%; in the experiment with M14 melanoma, 49.8%.
In the case of `COC(=O)c1ccc2c(c1)C(=O)c1c-2n(CCCN)c(=O)c2cc([N+](=O)[O-])ccc12`, the growth is -100% (active) with DU-145 prostate; -100% (active) in the experiment with K-562 leukemia; -96.9% (active) in the experiment with MALME-3M melanoma; -100% (active) in the experiment with MDA-MB-231 breast; -87.5% (active) in the experiment on RXF 393 renal; -87.2% (active) with SF-268 CNS. The growth was -77.4% (active) in the experiment with SF-295 CNS, -94.2% (active) in the experiment with SF-539 CNS, -96.1% (active) in the experiment with UACC-257 melanoma and -100% (active) in the experiment on M14 melanoma.
As for `C=CCn1cc(-c2nc3ccccc3s2)c2cc(-c3ccc4c5c(cccc35)C(=O)N(N)C4=O)ccc21`, the growth is 110% in the experiment with DU-145 prostate; 107% with K-562 leukemia; 101% in the experiment with MALME-3M melanoma; 83.1% in the experiment on MDA-MB-231 breast; 106% in the experiment with RXF 393 renal; 89.5% in the experiment on SF-268 CNS. Further, the growth was 99.1% in the experiment with SF-295 CNS, 101% in the experiment with SF-539 CNS, 104% with UACC-257 melanoma and 94.5% in the experiment on M14 melanoma.
Regarding `O=C(Nc1nn(-c2ccc(Cl)cc2Cl)nc1-c1ccccc1)c1ccccc1`, the growth was 131% in the experiment with DU-145 prostate; 91.9% in the experiment with K-562 leukemia; 80.2% in the experiment with MALME-3M melanoma; 98.3% in the experiment on MDA-MB-231 breast; 111% with RXF 393 renal; 107% in the experiment with SF-268 CNS. For the same molecule, the growth in the experiment with SF-295 CNS was 56.9%; in the experiment with SF-539 CNS it was 121%; in the experiment with UACC-257 melanoma it was 106%; with M14 melanoma, 87.1%.
With `COc1ccc(C(=O)Nc2ncc(Cc3cccc(Cl)c3)s2)cc1OC`, the growth is 30.5% with DU-145 prostate; 11.6% with K-562 leukemia; 47.6% with MALME-3M melanoma; 39.1% in the experiment on MDA-MB-231 breast; -7.25% (active) in the experiment on RXF 393 renal; 50.8% in the experiment with SF-268 CNS. Moreover, the growth is 6.3% (active) in the experiment on SF-295 CNS, -12.3% (active) with SF-539 CNS, 23.1% in the experiment on UACC-257 melanoma and 8.45% (active) in the experiment with M14 melanoma.
On to `O=C1c2c(c3c4ccccc4[nH]c3c3ccc4ccccc4c23)C(=O)N1CCN1CCCCC1`, for which the growth with DU-145 prostate was 26.2%; in the experiment on K-562 leukemia, -7.75% (active); in the experiment on MALME-3M melanoma, 73.9%; in the experiment with MDA-MB-231 breast, 75.7%; in the experiment with RXF 393 renal, 65.7%; in the experiment with SF-268 CNS, 39.6%. In addition, the growth is 30.4% with SF-295 CNS, 46.3% in the experiment with SF-539 CNS, 85.4% with UACC-257 melanoma and 30.2% with M14 melanoma.
As for `O=C(O)CCCN1C(=O)/C(=C/C(Cl)=C/c2ccccc2)SC1=S`, the growth is 18.9% with DU-145 prostate; 14.7% in the experiment on K-562 leukemia; -2.99% (active) with MALME-3M melanoma; 38.1% in the experiment on MDA-MB-231 breast; -16.5% (active) in the experiment on RXF 393 renal; 56.1% with SF-268 CNS. Further, the growth with SF-295 CNS is 49.5%; with SF-539 CNS it was 10%; in the experiment on UACC-257 melanoma, 40.8%; in the experiment with M14 melanoma it was 9.62% (active).
As for `Cc1c(-c2nc3ccc(F)cc3c(=O)[nH]2)c2ccccc2n1C`, the growth is 53.6% in the experiment on DU-145 prostate; 15% in the experiment on K-562 leukemia; 48.4% in the experiment on MALME-3M melanoma; 57.8% in the experiment on MDA-MB-231 breast; 14.3% with RXF 393 renal; 54.1% in the experiment with SF-268 CNS. For the same molecule, the growth in the experiment with SF-295 CNS was 15.1%; in the experiment with SF-539 CNS, 23.8%; in the experiment with UACC-257 melanoma, 55%; with M14 melanoma it was 18.2%.
With `COc1cc2oc(-c3cccc(NC(=O)c4cccc(Br)c4)c3)cc(=O)c2c(OC)c1OC`, the growth is 54.4% in the experiment with DU-145 prostate; 25.8% in the experiment on K-562 leukemia; 53% in the experiment with MALME-3M melanoma; 63.5% with MDA-MB-231 breast; 54.9% in the experiment with RXF 393 renal; 59.7% in the experiment with SF-268 CNS. In addition, the growth is 40.9% with SF-295 CNS, 69% in the experiment on SF-539 CNS, 83.8% in the experiment with UACC-257 melanoma and 59% with M14 melanoma.
For `CC(C)OC(=O)c1ccc2[nH]c(O)c(C(=Nc3ccc(N(C)C(=O)CN4CCN(C)CC4)cc3)c3ccccc3)c2c1`, the growth was -23% (active) with DU-145 prostate; -15.2% (active) in the experiment on K-562 leukemia; -85% (active) in the experiment with MALME-3M melanoma; -71.4% (active) in the experiment with MDA-MB-231 breast; -96.8% (active) in the experiment on RXF 393 renal; -32.7% (active) in the experiment on SF-268 CNS. In addition, the growth in the experiment with SF-295 CNS is -26.9% (active); with SF-539 CNS it was -95.6% (active); in the experiment with UACC-257 melanoma it was -64.9% (active); in the experiment with M14 melanoma it was -85.1% (active).
For `COc1ccc(C(=O)C2C(c3ccc(OC)cc3)CN(C)C23C(=O)Nc2ccccc23)cc1` (stereo not given), the growth is 99% in the experiment on DU-145 prostate; 77.1% in the experiment on K-562 leukemia; 92.7% in the experiment on MALME-3M melanoma; 93.9% in the experiment with MDA-MB-231 breast; 80.8% in the experiment on RXF 393 renal; 89.7% with SF-268 CNS. For the same molecule, the growth with SF-295 CNS was 90.6%; in the experiment with SF-539 CNS it was 104%; in the experiment on UACC-257 melanoma it was 97.5%; in the experiment on M14 melanoma, 98.9%.
Regarding `O=Cc1ccc([N+](=O)[O-])s1`, the growth in the experiment on DU-145 prostate is 110%; in the experiment on K-562 leukemia it was 75.4%; with MALME-3M melanoma it was 115%; in the experiment with MDA-MB-231 breast, 85.2%; with RXF 393 renal, 123%; in the experiment with SF-268 CNS, 96.6%. For the same molecule, the growth in the experiment with SF-295 CNS is 107%; in the experiment with SF-539 CNS, 86.5%; with UACC-257 melanoma, 97.3%; with M14 melanoma, 92%.
On to `O=C(c1ccc(-c2nc(CSc3nc4ccccc4s3)no2)cc1)N1CCSCC1`, for which the growth was 81.9% in the experiment with DU-145 prostate; 36.6% in the experiment with K-562 leukemia; 66.3% with MALME-3M melanoma; 64.6% in the experiment with MDA-MB-231 breast; 110% in the experiment with RXF 393 renal; 77.1% in the experiment with SF-268 CNS. The growth is 40.6% with SF-295 CNS, 80.3% in the experiment with SF-539 CNS, 35.7% with UACC-257 melanoma and 79.9% with M14 melanoma.
For `CN(CCOc1ccc(C#N)cc1)CCOc1ccc(C#N)cc1`, the growth was 94.3% with DU-145 prostate; 101% in the experiment on K-562 leukemia; 76.5% with MALME-3M melanoma; 71.2% with MDA-MB-231 breast; 53.7% with RXF 393 renal; 103% in the experiment on SF-268 CNS. The growth was 483% in the experiment with SF-295 CNS, 96.1% in the experiment with SF-539 CNS, 65.8% with UACC-257 melanoma and 65.2% in the experiment with M14 melanoma.
As for `CCOc1ccc(NC(=O)CSc2oc(-c3ccccc3)nc2S(=O)(=O)c2ccc(F)cc2)cc1`, the growth with DU-145 prostate was 89.8%; in the experiment on K-562 leukemia, 65.9%; with MALME-3M melanoma, 78.3%; in the experiment on MDA-MB-231 breast, 64.2%; in the experiment with RXF 393 renal, 77.6%; in the experiment on SF-268 CNS it was 60.2%. Besides, the growth in the experiment on SF-295 CNS is 50%; with SF-539 CNS, 6.59% (active); in the experiment with UACC-257 melanoma it was 70.1%; with M14 melanoma it was 86.9%.

Values taken from PubChem BioAssay (NCI).
